Measurements published in PubChem BioAssay AID1159580 (chemical genetic matrix, 2015).
The whole screen tested about 5,500 compounds, of which about 2,000 (36%) were called active. Roughly 18% stayed inconclusive and do not appear here. Cut-off read from the data, not from the text of the source: active = normalized growth mostly below about 0.91 (no sharp cut-off); inconclusive = no clear call, values can overlap the other calls; inactive = mostly above about 0.92. This is one part of the list.

Assay: chemical genetic growth profiling, strain panel (AID 1159580);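 note: tested at 20 µM; growth read once vehicle control cultures reached saturation at 30 °C; 1 = growth at the plate median or of vehicle wells; lower values mean less growth of the strain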
Settings: growth OD

Measured: normalized growth

COc1cc2cc[n+]3cc4c(OC)c(OC)ccc4cc3c2cc1OC
inactive: S. cerevisiae deletion strains, locus YJR075W, strain HOC1, stronger effect = lower value 0.979 | S. cerevisiae deletion strains, locus YKL009W, strain mrt4, stronger effect = lower value 0.965 | S. cerevisiae deletion strains, locus YKL068W, stronger effect = lower value 0.963 | S. cerevisiae deletion strains, locus YKL085W, strain MDH1 (second series), stronger effect = lower value 0.992 | S. cerevisiae deletion strains, locus YKL085W, strain MDH1, stronger effect = lower value 0.992 | S. cerevisiae deletion strains, locus YKL160W, strain elf1, stronger effect = lower value 0.976 | S. cerevisiae deletion strains, locus YKL190W, strain CNB1, stronger effect = lower value 0.982 | S. cerevisiae deletion strains, locus YKR001C, strain vps1, stronger effect = lower value 0.99 | S. cerevisiae deletion strains, locus YKR026C, strain gcn3, stronger effect = lower value 0.985 | S. cerevisiae deletion strains, locus YKR091W, strain srl3, stronger effect = lower value 0.976 | S. cerevisiae deletion strains, locus YLL001W, strain dnm1, stronger effect = lower value 0.965 | S. cerevisiae deletion strains, locus YLL026W, stronger effect = lower value 0.97 | S. cerevisiae deletion strains, locus YLL041C, strain sdh2, stronger effect = lower value 0.99 | S. cerevisiae deletion strains, locus YLR027C, strain aat2, stronger effect = lower value 0.962 | S. cerevisiae deletion strains, locus YLR039C, strain RIC1, stronger effect = lower value 0.938 | S. cerevisiae deletion strains, locus YLR058C, strain SHM2, stronger effect = lower value 0.985 | S. cerevisiae deletion strains, locus YLR102C, strain apc9, stronger effect = lower value 0.959 | S. cerevisiae deletion strains, locus YLR113W, strain HOG1, stronger effect = lower value 1.02 | S. cerevisiae deletion strains, locus YLR221C, strain rsa3, stronger effect = lower value 0.968 | S. cerevisiae deletion strains, locus YLR258W, strain gsy2, stronger effect = lower value 0.993 | S. cerevisiae deletion strains, locus YLR262C, strain YPT6 (second series), stronger effect = lower value 1.01 | S. cerevisiae deletion strains, locus YLR262C, strain YPT6, stronger effect = lower value 0.926 | S. cerevisiae deletion strains, locus YLR268W, strain sec22, stronger effect = lower value 1 | S. cerevisiae deletion strains, locus YLR320W, strain mms22, stronger effect = lower value 0.979 | S. cerevisiae deletion strains, locus YLR330W, strain CHS5, stronger effect = lower value 0.977 | S. cerevisiae deletion strains, locus YLR342W, strain FKS1 (second series), stronger effect = lower value 0.96 | S. cerevisiae deletion strains, locus YLR342W, strain FKS1, stronger effect = lower value 0.981 | S. cerevisiae deletion strains, locus YLR357W, strain rsc2, stronger effect = lower value 0.95 | S. cerevisiae deletion strains, locus YLR370C, strain arc18, stronger effect = lower value 0.981 | S. cerevisiae deletion strains, locus YLR371W, strain rom2, stronger effect = lower value 0.952 | S. cerevisiae deletion strains, locus YLR384C, strain iki3, stronger effect = lower value 0.977 | S. cerevisiae deletion strains, locus YLR418C, strain cdc73, stronger effect = lower value 1 | S. cerevisiae deletion strains, locus YML016C, strain PPZ1, stronger effect = lower value 0.985 | S. cerevisiae deletion strains, locus YML032C, strain rad52, stronger effect = lower value 0.955 | S. cerevisiae deletion strains, locus YML120C, strain ndi1, stronger effect = lower value 0.978 | S. cerevisiae deletion strains, locus YML124C, strain tub3, stronger effect = lower value 0.985 | S. cerevisiae deletion strains, locus YMR058W, strain fet3, stronger effect = lower value 0.973 | S. cerevisiae deletion strains, locus YMR078C, strain ctf18, stronger effect = lower value 0.986 | S. cerevisiae deletion strains, locus YMR125W, strain sto1, stronger effect = lower value 0.938 | S. cerevisiae deletion strains, locus YMR129W, stronger effect = lower value 0.987 | S. cerevisiae deletion strains, locus YMR205C, strain PFK2, stronger effect = lower value 0.961 | S. cerevisiae deletion strains, locus YMR223W, strain ubp8, stronger effect = lower value 0.97 | S. cerevisiae deletion strains, locus YMR231W, strain pep5, stronger effect = lower value 0.988 | S. cerevisiae deletion strains, locus YMR263W, strain SAP30, stronger effect = lower value 0.988 | S. cerevisiae deletion strains, locus YMR307W, strain GAS1, stronger effect = lower value 1.1 | S. cerevisiae deletion strains, locus YNL067W, strain RPL9B, stronger effect = lower value 0.982 | S. cerevisiae deletion strains, locus YNL071W, strain lat1, stronger effect = lower value 0.988 | S. cerevisiae deletion strains, locus YNL128W, strain TEP1, stronger effect = lower value 0.995 | S. cerevisiae deletion strains, locus YNL153C, strain GIM3, stronger effect = lower value 0.999 | S. cerevisiae deletion strains, locus YNL183C, strain NPR1, stronger effect = lower value 0.95 | S. cerevisiae deletion strains, locus YNL209W, strain ssb2, stronger effect = lower value 0.982 | S. cerevisiae deletion strains, locus YNL233W, strain BNI4, stronger effect = lower value 1 | S. cerevisiae deletion strains, locus YNL248C, strain rpa49, stronger effect = lower value 0.968 | S. cerevisiae deletion strains, locus YNL250W, strain rad50, stronger effect = lower value 0.968 | S. cerevisiae deletion strains, locus YNL271C, strain bni1, stronger effect = lower value 0.975 | S. cerevisiae deletion strains, locus YNL298W, strain CLA4, stronger effect = lower value 0.984 | S. cerevisiae deletion strains, locus YNL307C, strain MCK1, stronger effect = lower value 0.985 | S. cerevisiae deletion strains, locus YNL322C, strain KRE1 (second series), stronger effect = lower value 0.959 | S. cerevisiae deletion strains, locus YNL322C, strain KRE1, stronger effect = lower value 0.98 | S. cerevisiae deletion strains, locus YNR049C, strain mso1, stronger effect = lower value 0.972 | S. cerevisiae deletion strains, locus YNR052C, strain pop2, stronger effect = lower value 0.98 | S. cerevisiae deletion strains, locus YOL006C, strain TOP1, stronger effect = lower value 1.02 | S. cerevisiae deletion strains, locus YOL012C, strain htz1 0.901 | S. cerevisiae deletion strains, locus YOL147C, strain pex11, stronger effect = lower value 0.988 | S. cerevisiae deletion strains, locus YOR001W, strain rrp6, stronger effect = lower value 0.987 | S. cerevisiae deletion strains, locus YOR061W, strain CKA2, stronger effect = lower value 0.98 | S. cerevisiae deletion strains, locus YOR069W, strain VPS5, stronger effect = lower value 0.993 | S. cerevisiae deletion strains, locus YOR070C, strain gyp1, stronger effect = lower value 0.984 | S. cerevisiae deletion strains, locus YOR080W, strain dia2, stronger effect = lower value 0.965 | S. cerevisiae deletion strains, locus YOR083W, strain WHI5, stronger effect = lower value 0.964 | S. cerevisiae deletion strains, locus YOR106W, strain vam3, stronger effect = lower value 0.998 | S. cerevisiae deletion strains, locus YOR136W, strain idh2, stronger effect = lower value 0.986 | S. cerevisiae deletion strains, locus YOR144C, strain elg1, stronger effect = lower value 0.983 | S. cerevisiae deletion strains, locus YOR184W, strain ser1, stronger effect = lower value 0.933 | S. cerevisiae deletion strains, locus YOR231W, strain MKK1, stronger effect = lower value 1.03 | S. cerevisiae deletion strains, locus YOR265W, strain rbl2, stronger effect = lower value 0.989 | S. cerevisiae deletion strains, locus YOR270C, strain vph1, stronger effect = lower value 0.937 | S. cerevisiae deletion strains, locus YOR290C, strain snf2, stronger effect = lower value 0.946 | S. cerevisiae deletion strains, locus YOR316C, strain cot1, stronger effect = lower value 0.988 | S. cerevisiae deletion strains, locus YPL051W, strain arl3, stronger effect = lower value 0.997 | S. cerevisiae deletion strains, locus YPL055C, strain LGE1, stronger effect = lower value 0.984 | S. cerevisiae deletion strains, locus YPL078C, strain atp4, stronger effect = lower value 0.986 | S. cerevisiae deletion strains, locus YPL106C, strain sse1, stronger effect = lower value 0.953 | S. cerevisiae deletion strains, locus YPL240C, strain hsp82, stronger effect = lower value 0.982 | S. cerevisiae deletion strains, locus YPL256C, strain CLN2, stronger effect = lower value 1.03 | S. cerevisiae deletion strains, locus YPR119W, strain clb2, stronger effect = lower value 0.979 | S. cerevisiae deletion strains, locus YPR141C, strain kar3, stronger effect = lower value 0.988 | S. cerevisiae deletion strains, locus YPR163C, strain tif3, stronger effect = lower value 0.988 | S. cerevisiae deletion strains, locus YPR167C, strain met16, stronger effect = lower value 0.984 | S. cerevisiae deletion strains, strain wtn01, stronger effect = lower value 0.971 | S. cerevisiae strains, strain wild type, stronger effect = lower value 0.985
